Measured values as given in PubChem BioAssay (NCI).
The panel holds about 83,000 compounds, 20% with a hit somewhere; the sample as a whole holds those more often.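 In brief: 96-well plates, 48 h treatment, single concentration, percent growth endpoint.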 Activity calls are given as the source filed them.

Test system: CAKI-1 renal
Experiment: NCI-60 one-dose screen, 48 h (100 = growth as untreated, 0 = no growth, -100 = all killed)
Details: 10 µM unless noted
Method: Growth inhibition of the CAKI-1 human tumor cell line is measured as a screen for anti-cancer activity. Cells are grown in 96 well plates and exposed to the test compound for 48 hours. Compounds are tested at a single concentration, which is 10^-5 M for most compounds. The reported endpoint is percent growth (GI% or GIPRCNT), where numbers from 0 - 100% represent growth inhibition, and numbers from -100% - 0 represent cell death. For example, a value of 40 represents 60% growth inhibition. A value of 0 means no net growth occurred over the course of the experiment. A value of -40 indicates 40% of cells at the beginning of the experiment died by the end of the experiment. A value of -100 means all cells are dead at the end of the experiment.
NCI-60 Human Tumor Cell Lines Screen was performed using the standard one-dose NCI protocol, which is described in more detail at https://dtp.cancer.gov/discovery_development/nci-60/default.htm.
Compounds with GIPRCNT values below 10 were considered active. Activity score was based on GIPRCNT using the following formula: […]
Score is 0 for GIPRCNT values of 100 or above, 50 for GIPRCNT values of 0, and 100 for GIPRCNT values of -100.

| Structure (SMILES) | growth |
| --- | --- |
| CC(=O)[O][Hg][c]1c(N)c(C)cc(C)c1F | 45.8% (inactive) |
| O=C(Nc1ccc(Cl)cc1)Nc1nccs1 | 22.6% (inactive) |
| CC(C)(C)C(=O)OCOP(=O)(NCc1ccccc1)C1CCCN(O)C1=O (stereo not given) | 31.9% (inactive) |
| O=[N+]([O-])c1cc([N+](=O)[O-])c(Cl)cc1Cl | -81.2% (active) |
| COC(=O)[C@@H](C)C[C@H](Cc1ccccc1)NC(=O)c1csc([C@@H](C[C@H](C(C)C)N(C)C(=O)[C@@H](NC(=O)CN(C)C)C2CC2)OC(C)=O)n1 | 63.5% (inactive) |
| C1CCC([PH+](C2CCCCC2)C2CCCCC2[PH+](C2CCCCC2)C2CCCCC2)CC1.[Au].[CH-]1CCCCC1CC1CCCC[N-]1 (stereo not given) | -31.3% (active) |
| Cn1cc(C2=C(c3cn(C4CCN(Cc5ccccn5)CC4)c4ccccc34)C(=O)NC2=O)c2ccccc21 | 50.8% (inactive) |
| COc1ccc(N(CC(=O)NCCC[Te]c2ccccc2)C(=O)CNC(=O)OC(C)(C)C)cc1 | 70.4% (inactive) |
| NC(N)=N/N=C\c1c[nH]c2ccc(Br)cc12 | 101% (inactive) |
| CC(=O)Nc1nc2c(s1)CC[C@@]1(C)C2=CC[C@H]2[C@@H]3CC[C@H](O)[C@@]3(C)CC[C@@H]21 | 44.1% (inactive) |
| NC(=O)C(Br)c1ccccc1 (stereo not given) | -46% (active) |
| c1ccc(COc2ccc3[nH]cc(CCN(Cc4ccccc4)Cc4ccccc4)c3c2)cc1 | 71.8% (inactive) |
| O=C(CC1(O)C(=O)Nc2ccc(Br)cc21)c1ccc(C(=O)NCC2CCC3(CC2)OOC2(CCCCC2)OO3)cc1 (stereo not given) | 0.714% (active) |
| CN(C)C(=O)Oc1ccc(Br)cc1 | 95.5% (inactive) |
| ClCCN(CCCl)c1ccc(/C=N/Nc2ncnc3nc[nH]c23)cc1 | 64% (inactive) |
| COc1ccc(O)c(CNC(=O)CN2CCCC2=O)c1 | 97.4% (inactive) |
| O=C(N/N=C\c1ccc(N(CCCl)CCCl)cc1)c1cccc([N+](=O)[O-])c1 | 89.3% (inactive) |
| CCc1ccccc1[C@@H]1C[C@]2(C)CCO[C@@H]2OO1 | 96.5% (inactive) |
| CC(=O)OC1C(OC/C2=C/C3[C@@H](C(C)C)CC=C(C)[C@@H]3CC(OC(=O)/C=C/c3cn(C)cn3)[C@]3(C)C=C[C@@]2(O)O3)OCC(O)C1O (stereo not given in full) | 37% (inactive) |
| COc1ccc(NC([Se])=NC23CC4CC(CC(C4)C2)C3)cc1 | -31% (active) |

| Structure (SMILES) | growth |
| --- | --- |
| C[C@]12CCc3nc(Nc4ccccc4F)sc3C1=CC[C@@H]1[C@@H]2CC[C@]2(C)C(=O)CC[C@@H]12 | 65.4% (inactive) |
| CC[C@@H]1[C@@H](C)O[C@@](O)([C@@H](C)[C@H](O)[C@H](C)[C@H]2OC(=O)/C=C/C=C/[C@H](C)[C@@H]([C@@H](C)[C@@H](O)[C@H](C)[C@@]3(O)C[C@@H](O[C@H]4C[C@@H](O)[C@H](O)C(C)O4)[C@H](CC)[C@@H](C)O3)OC(=O)/C=C/C=C/[C@@H]2C)C[C@H]1O[C@@H]1C[C@@H](O)[C@H](O)C(C)O1 (stereo not given in full) | -98.4% (active) |
| c1ccc(Nc2nc(-c3ccccc3)c[se]2)cc1 | 55.7% (inactive) |
| COc1cc2c(=O)n(C3CCCCCCC3)c3c4cc[nH]c4ncc3c2cc1OC | 54.6% (inactive) |
| CC12CC(=O)C3(SC#N)C(CCC4=CC(=O)CCC43C)C1CCC2=O (stereo not given) | 93.5% (inactive) |
| CC(=O)OCc1cc[c]([Hg][Cl])o1 | 25.9% (inactive) |
| Clc1ccc(N2COOC3(OOC2)C2CC4CC(C2)CC3C4)cc1 | 52.3% (inactive) |
| C=C1C[C@](OC)([C@H](O)C(=O)N[C@@H](OC)[C@@H]2C[C@@H](O)C(C)(C)[C@@H](C[C@@H](COC)OC)O2)O[C@H](C)[C@@H]1C | -39.7% (active) |
| COc1cccc2c1c(C(=O)c1ccco1)cn2Cc1ccc(F)cc1 | 184% (inactive) |
| COC(=O)C12CC(NC(=O)c3csc([C@@H](C[C@H](C(C)C)N(C)C(=O)[C@@H](NC(=O)[C@H]4CCCCN4C)C4CC4)OC(C)=O)n3)(C1)C2 | 38.6% (inactive) |
| O=C(CC1(O)C(=O)N(Cc2ccccc2)c2ccc(Cl)cc21)c1ccc(C(=O)NCC2CCC3(CC2)OOC2(CCCCC2)OO3)cc1 (stereo not given) | -94.3% (active) |
| CC12CCC=CC1CCC1C2CCC2(C)C(c3ccc(=O)oc3)CCC12O (stereo not given) | -61.3% (active) |
| O=C(Nc1ccc(O)cc1)C(Cl)(Cl)Cl | 89.9% (inactive) |
| CCOC(=O)C(Cc1ccc(N(CCCl)CCCl)cc1)NC(=O)C(CC(C)C)NC(C)=O (stereo not given) | -20.7% (active) |
| O=C1OCCC1Br (stereo not given) | 95% (inactive) |
| CCOC(=O)N[C@H]1CCc2c(Br)c(OC)c(OC)c(OC)c2-c2ccc(SC)c(=O)cc21 | 3.95% (active) |
| ClCCN(CCCl)Cc1ccc(Nc2ccnc3cc(Cl)ccc23)cc1 | -32.8% (active) |
| CCCC(=O)O[C@@H]1C[C@H]2C[C@@H](O[C@@H]3O[C@@H](C)[C@@H](O)[C@@H](O)[C@H]3OC)C[C@@H](C[C@@H](C)/C=C/C=C\C[C@@H]3O[C@@H](C[C@@H]3C)[C@@H](O)C[C@H]3C[C@@]1(O)C(=O)O3)O2 | 60.9% (inactive) |
| CC(C)CCC1(CCCl)C(=O)NC(=O)NC1=O | 94.6% (inactive) |
| CN[C@]1(c2ccccc2Cl)CCCC[C@H]1NCCCN1CCN(C)CC1 | 87.3% (inactive) |
